These results are taken from ChEMBL document CHEMBL3988442, “University of Dundee, Small-Polar-MMV Screening Library” (2021).

Screen size: about 48,000 compounds; about 13,000 (27%) showed an effect of 50% or more. This is one part of the list.

The test system of this assay is Wolbachia pipientis. Kind of assay: Anti-Wolbachia Cell-Based Screen. Type of assay: functional. Set-up: scale not given: in the data most compounds retested in dose-response had high values. As to conditions: 5 µM.
With `COc1ccccc1-c1cc(C(F)(F)F)c2c(C)nn(CC(=O)O)c2n1`, the “Percent Effect” value was -3.37%. With `Cc1ccc(C(=O)N2CCC(Oc3ccc(F)cc3F)CC2)c(=O)[nH]1` the figure was -17.81%; with `Cc1ccc(OC2(C(=O)O)CCN(C(=O)c3nc(C)oc3C)CC2)cn1`, -0.6346%. On to `Fc1cccc(-c2nnn3c2COC(CNCc2ccsc2)C3)c1.O=C(O)C(F)(F)F` (stereo not given), for which the “Percent Effect” value is on record as -5.927%. In the case of `O=C(Cc1ccsc1)NCCc1ccoc1` it was -2.885%; in that of `Cc1occc1C(=O)N1CCOCC2(CCN(Cc3nccs3)C2)C1.O=C(O)C(F)(F)F` (stereo not given), -1.117%. With `COCCN(C/C=C/c1ccccc1)Cc1ncc[nH]1`, the “Percent Effect” value was 16.38%. On to `c1cc(-c2ccc3c(c2)C2(CCNCC2)CC3)ccn1`, for which the “Percent Effect” value was -17.91%.

As for `CCCc1nc(C(=O)N2CCN(C(=O)c3ccc(OC)cc3)CC2)cs1`, the “Percent Effect” value is 10.06%. In the case of `O=C(CCCc1cn[nH]c1)N1C[C@@H](CN2CCCC2)C[C@H](CO)C1`, the “Percent Effect” value was -0.9744%.

Consider `Cc1cc2ccccc2n1CCC(=O)N1CCCC(O)(CN(C)C)CC1` (stereo not given), for which the “Percent Effect” value is listed as -7.968%. Take `COCCN1CCC2(CC1)COc1ccccc1S(=O)(=O)N(C)C2`: the “Percent Effect” value was determined as 110%. On to `Cc1ccc(C(=O)N2CCCC(c3nncn3C)C2)c(C)c1` (stereo not given), for which the “Percent Effect” value was 142.4%.

For the compound `COCC1CN(C(=O)[C@H]2CCCO2)Cc2nnn(CC3CC3)c21` (stereo not given in full), the “Percent Effect” value is -4.44%. With `CC(C)n1c(=O)c2sccc2n(CC(=O)Nc2ccccc2)c1=O` the figure was 126.1%; with `CN(CCCOc1ccccc1)S(=O)(=O)N1CCOCC1`, 2.231%; with `Cc1cccc(CN2CCC3(CCCN(C(=O)NC4CC4)C3)C2=O)n1.O=C(O)C(F)(F)F` (stereo not given), 34.29%. With `COc1ccccc1C1Cn2c(C)cnc2CN1Cc1c[nH]nc1C` (stereo not given) the figure was 184.6%; with `COc1cccc(CNC(=O)N2CCN(Cc3cc(C)on3)CC2)c1`, -11.4%; with `Cc1ccc(OCC(=O)NCc2ccccc2F)nc1`, -9.663%. With `OC(CNCCn1cccn1)COc1ccc(F)cc1` (stereo not given) the figure was 3.915%; with `O=S(=O)(Nc1ccc(Oc2ccc3c(c2)OCO3)cc1)N1CCCCC1`, 108.9%. On to `CCOC(CC)C(=O)NCc1cccc(N2CCCCC2=O)c1` (stereo not given), for which the “Percent Effect” value is -0.7778%. With `COc1c(C2CCCN2C(=O)c2cnccn2)c(C)nn1C` (stereo not given) the figure was 114.6%; with `Cc1cc(N(C)C)nc(N(C)Cc2csc(C)n2)n1`, -1.887%.

In the case of `Cc1nc(CN(Cc2cccs2)C2CCS(=O)(=O)C2)oc1C` (stereo not given), the “Percent Effect” value is -2.391%.

Regarding `O=C(O)c1nc(SCc2ccccc2)ncc1Br`, the “Percent Effect” value is listed as 220.2%. In the case of `c1ccc(CCn2cc(-c3nc(CN4CCOCC4)no3)nn2)cc1`, the “Percent Effect” value is given as 7.795%. With `Cn1cc2c(n1)C(CNC(=O)Cc1ccsc1)OCC2` (stereo not given) the figure was 6.682%; with `O=C(NCC1CCOCC1)[C@@H]1C[C@@H]2[C@@H](CCN2Cc2ccoc2)O1`, 102.5%; with `CC(C)NC(=O)N1CCC2(CC1)COc1ccccc1S(=O)(=O)N(C)C2`, 105.4%. In the case of `COc1cccc(CN2CCc3nc(C(=O)NCC(C)C)sc3CC2)c1.O=C(O)C(F)(F)F` it was 3.655%.

In the case of `O=C(O)C(F)(F)F.O=C(c1ccccc1)N1CCS(=O)(=O)[C@@H]2CCNCC[C@@H]21`, the “Percent Effect” value is reported as -7.979%. With `Cc1ccsc1C(=O)NCc1cccnc1N(C)CCc1ccccn1` the figure was -9.716%. As for `O=C(NC1CCCC1)N1CCCC(c2nccn2Cc2ccncc2)C1` (stereo not given), the “Percent Effect” value came to -3.815%.

For `Cc1ccc(S(=O)(=O)Nc2ccc(N3CCOCC3)cn2)cc1`, the “Percent Effect” value is given as 3.4%. For `CCOc1ccc(NC(C)C(=O)NCCc2cccs2)cc1CO` (stereo not given), the “Percent Effect” value worked out at -30.37%.

For `CC(=O)N1CCCC1c1ccc(Br)cn1` (stereo not given), the “Percent Effect” value was found to be 103.5%. In the case of `CC(CCNC(=O)N(C)CC1CCOCC1)N1CCCCC1` (stereo not given), the “Percent Effect” value is reported as -7.573%. Consider `O=C1CC(CNc2cncc(Cl)n2)c2ccccc2N1` (stereo not given), for which the “Percent Effect” value was -4.513%. With `Cn1ccnc1-c1cnn(CC(=O)Nc2ccnn2C)c1` the figure was -5.253%; with `Cc1nn(C)c2ncnc(N(C)CC3CCN(CC(C)C)C3)c12` (stereo not given), -20.38%.

In the case of `CS(=O)(=O)CCc1ncnn1-c1ccc(F)c(Cl)c1`, the “Percent Effect” value is -1.677%. In the case of `Cc1ccc2c(c1)C(NC1CCN(C)CC1)CCCO2` (stereo not given) it was 0.3143%; in that of `Cc1cccc(C(C(=O)N2CC(c3ccncc3)C2)N(C)C)c1` (stereo not given), -5.316%; in that of `CC1CCCCN1Cc1nc(C2CC2)no1` (stereo not given), 23.82%. In the case of `O=C(O)C(F)(F)F.O=C(O)C(F)(F)F.c1coc(CN2C[C@@H]3CN(Cc4ccoc4)CCO[C@@H]3C2)c1` it was 116.5%. As to `Cc1cc(C(O)CCNC(=O)COc2ccccc2C)c(C)o1` (stereo not given), the “Percent Effect” value is listed as 9.318%. With `Cc1nccn1CC1CCCN(C(=O)Cc2ccsc2)C1` (stereo not given) the figure was 91.27%; with `Cc1nn(CC(C)C)c(N(C)C)c1CNCc1ccc(CO)c(F)c1`, 108.6%. For the compound `CC1CN(C)CCN1C(=O)NCCCn1ccnc1` (stereo not given), the “Percent Effect” value was 19.65%. With `CO[C@H]1CCN(Cc2cccc(C)n2)[C@@H]2CN(Cc3cccnc3)C[C@H]12.O=C(O)C(F)(F)F.O=C(O)C(F)(F)F.O=C(O)C(F)(F)F.O=C(O)C(F)(F)F` the figure was -9.589%. In the case of `CSc1[nH]nc(NC(=O)c2cccs2)c1C#N` it was 125.8%. With `O=C(NCCNc1ncccn1)N1CC=C(c2ccccc2)CC1` the figure was 13.59%; with `Cc1nc(CN2CCCCC2Cn2cccn2)nc2ccccc12` (stereo not given), -7.431%.
